The record followed here is PubChem BioAssay (EPA / NIEHS).

As usually defined, the AC50 is the concentration giving half of the maximal activity seen.

Each structure is given as a SMILES string. Calls of active or inactive are those of the source. The calls were made as follows: active = hit-call score of the fitted dose curve at least 0.9, where 1 is the maximum; inactive = score below 0.9.

Read-out in this test: Matrix Metallopeptidase 9 (MMP9), MMP9 (gene 4318)
As to the kind of experiment: BSK_KF3CT_MMP9: BioMAP Diversity Plus: KF3CT Assay for Matrix Metallopeptidase 9 (MMP9) Biomarker Activity (AID 2283074).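 As to AC50: MMP9 protein level quantified by ELISA in the co-culture.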 The settings on record: primary human keratinocytes with fibroblasts; actives raise or lower the signal. The method in brief:
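ELISA read-out of MMP-9 at 24 h post-dosing in a co-culture of human skin keratinocytes and foreskin fibroblasts. Gain or loss of signal was fitted in both directions against DMSO.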
`OCc1c[nH]c2ccccc12`: the concentration at half-maximal activity (AC50) was 20 µM (active).
As for `c1ccc2cc3ccccc3cc2c1`, the result was inactive.
Regarding `COc1cc(C(C)C)c2c(c1)S(=O)(=O)N(COc1cc(=O)n3cccc(OCCN4CCCCC4)c3n1)C2=O`, the half-maximal activity concentration (AC50) is 7.75 µM (active).
As for `O=S(=O)(O)CCC(F)(F)C(F)(F)C(F)(F)C(F)(F)C(F)(F)C(F)(F)F`, the outcome was inactive.
Take `Cc1nccn1-c1ccc(Sc2cccc(C3(C(N)=O)CCOCC3)c2)cc1`: the AC50 is 20 µM (active).
In the case of `CC(C)CC(C)O` (configuration not stated), the outcome was inactive.
On the same count and under the same terms, to `NC(=O)NN=Cc1ccc([N+](=O)[O-])o1` belongs “inactive”.
On to `c1ccc(C(O[C@@H]2CCCN(CCc3ccc4c(c3)OCO4)C2)c2ccccc2)cc1`, for which the AC50 was 32.2 µM (active).
Consider `CCCCOC(=O)c1ccccc1`, for which the result was inactive.
In the case of `FC(F)(F)C(F)(F)C(F)(F)C(F)(F)C(F)(F)C(F)(F)I`, the result was inactive.
In the case of `NC(=O)N1c2ccccc2C=Cc2ccccc21`, the outcome was inactive.
On the same count and under the same terms, to `Cc1nc(-c2ccccn2)ncc1C(=O)Nn1cc(C)c2cc(F)ccc21` belongs “inactive”; to `O=C(O)[C@H](O)[C@@H](O)C(=O)O`, “inactive”.
With `Cc1cccc(O)c1C`, the outcome was inactive.
Same read-out and setting: the entry for `C[Si](C)(C)C(F)(F)C(F)(F)C(F)(F)F` is “inactive”.
On the same count and under the same terms, the entry for `CCOC(N)=O` is “inactive”; for `OC[C@H]1O[C@@H]2O[C@H]3[C@H](O)[C@@H](O)[C@@H](O[C@H]4[C@H](O)[C@@H](O)[C@@H](O[C@H]5[C@H](O)[C@@H](O)[C@@H](O[C@H]6[C@H](O)[C@@H](O)[C@@H](O[C@H]7[C@H](O)[C@@H](O)[C@@H](O[C@H]1[C@H](O)[C@H]2O)O[C@@H]7CO)O[C@@H]6CO)O[C@@H]5CO)O[C@@H]4CO)O[C@@H]3CO` it is “inactive”.
Take `COc1cc2c(c(OC)c1OC)-c1ccc(OC)c(=O)cc1[C@@H](NC(C)=O)CC2`: the concentration at half-maximal activity (AC50) was 0.548 µM (active).
As for `OCCC(F)(F)C(F)(F)C(F)(F)C(F)(F)F`, the result was inactive.
Same read-out and setting: the entry for `O=C(O)c1cccc(C(=O)O)c1` is “inactive”; for `CNC(C)=O` it is “inactive”; for `CCCCCCCC1CCC(=O)O1` (configuration not stated) it is “inactive”.
As to `O=C1CN(N=Cc2ccc([N+](=O)[O-])o2)C(=O)N1`, the outcome was inactive.
On the same count and under the same terms, to `COS(C)(=O)=O` belongs “inactive”; to `S=P(N1CC1)(N1CC1)N1CC1`, “inactive”; to `C[C@@H](Oc1ccc(CNC(=O)c2cccnc2Oc2ccc3c(c2)OCO3)c(F)c1)C(=O)O`, “inactive”.
Consider `O=c1[nH]cnc2c1ncn2[C@H]1CC[C@@H](CO)O1`, for which the outcome was inactive.
